In ChEMBL document CHEMBL4513141, “CO-ADD screening of NIH (USA) - Clinical Collection” (2021) one finds Inhibition data, which are given here for ten compounds.

One experiment concerns Staphylococcus aureus. The following applies: Concentration 20 uM; ASSAY_TEST Inhibition of Bacterial Growth; detection method Absorption (OD600); MEDIA CAMHB; plate type 384well; NBS; CORNING #3640; time 18 hr.
The next experiment has as its system Escherichia coli. Particulars: Concentration 20 uM; ASSAY_TEST Inhibition of Bacterial Growth; detection method Absorption (OD600); MEDIA CAMHB; plate type 384well; NBS; CORNING #3640; time 18 hr.

Potency and affinity values are given separately.

As for `CC(C)c1cccc(C(C)C)c1O` [PROPOFOL], the Inhibition in the experiment with Staphylococcus aureus is listed as -2.39%; in the experiment on Escherichia coli it was -13.59%.
Regarding `NC(=O)C[S+]([O-])C(c1ccccc1)c1ccccc1` (centres undefined) [MODAFINIL], the results for the Inhibition with Staphylococcus aureus and in the experiment on Escherichia coli were 3.29% and 4.2%, respectively.
Turning to `CN(C)CCOc1ccc(/C(=C(/CCCl)c2ccccc2)c2ccccc2)cc1.O=C(O)CC(O)(CC(=O)O)C(=O)O` [TOREMIFENE CITRATE], the figures for the Inhibition in the experiment on Staphylococcus aureus and in the experiment with Escherichia coli were 24.11% and -1.37%, respectively.
As for `COc1cc2c(cc1OC)[C@@]13CCN4CC5=CCO[C@H]6CC(=O)N2[C@H]1[C@H]6[C@H]5C[C@H]43` [BRUCINE], the Inhibition in the experiment on Staphylococcus aureus was 7.1%; in the experiment on Escherichia coli, -1.43%.
For the compound `C[N+]1(C)CCC(OC(=O)C(O)(c2ccccc2)C2CCCC2)C1.[Br-]` (centres undefined) [GLYCOPYRRONIUM BROMIDE], the Inhibition with Staphylococcus aureus is listed as 11.8%.
Turning to `Cl.Oc1ccc2c3c1OC1C(O)CC[C@@]4(O)[C@@H](C2)N(CC2CCC2)CC[C@]314` (some centres undefined), the Inhibition is on record as 18.7% in the experiment on Staphylococcus aureus and -2.31% in the experiment on Escherichia coli.
Regarding `NC1=NC(=O)C(c2ccccc2)O1` (centres undefined) [PEMOLINE], the Inhibition in the experiment with Staphylococcus aureus is 13.44%; in the experiment with Escherichia coli, 0.76%.
`CC1CCC[C@H](O)CCCCCc2cc(O)cc(O)c2C(=O)O1` (some centres undefined): the Inhibition with Staphylococcus aureus was 10.2%; with Escherichia coli, 1.45%.
In the case of `C[C@]12Cc3c[nH]nc3C[C@@H]1CC[C@@H]1[C@@H]2CC[C@@]2(C)[C@H]1CC[C@]2(C)O` [STANOZOLOL], the Inhibition in the experiment with Staphylococcus aureus was -5.12%; with Escherichia coli, 3.01%.
The matching figures for `C[C@]12CCC(=O)C[C@@H]1CC[C@@H]1[C@@H]2CC[C@@]2(C)[C@H]1CC[C@]2(C)O` [MESTANOLONE]: -23.2% and 5.51%.

In general, Inhibition refers to the change of the read-out against control, counted positive when it falls.
